# Out of some 360,000 compounds screened, about 25,000 (6.9%) were called active. Not shown: some 9% with an inconclusive outcome. The call rests on the fitted dose curve; in most records, active means well fitted inhibition curve with a large enough effect; inconclusive means small, poorly fitted or top-dose-only effect; inactive means flat fitted curve, though single readings scatter. The full list was thinned out, with actives kept by preference.
# Target: Luciferin 4-monooxygenase (Photinus pyralis) (UniProt P08659)
# Sequence (P08659 whole entry, looked up): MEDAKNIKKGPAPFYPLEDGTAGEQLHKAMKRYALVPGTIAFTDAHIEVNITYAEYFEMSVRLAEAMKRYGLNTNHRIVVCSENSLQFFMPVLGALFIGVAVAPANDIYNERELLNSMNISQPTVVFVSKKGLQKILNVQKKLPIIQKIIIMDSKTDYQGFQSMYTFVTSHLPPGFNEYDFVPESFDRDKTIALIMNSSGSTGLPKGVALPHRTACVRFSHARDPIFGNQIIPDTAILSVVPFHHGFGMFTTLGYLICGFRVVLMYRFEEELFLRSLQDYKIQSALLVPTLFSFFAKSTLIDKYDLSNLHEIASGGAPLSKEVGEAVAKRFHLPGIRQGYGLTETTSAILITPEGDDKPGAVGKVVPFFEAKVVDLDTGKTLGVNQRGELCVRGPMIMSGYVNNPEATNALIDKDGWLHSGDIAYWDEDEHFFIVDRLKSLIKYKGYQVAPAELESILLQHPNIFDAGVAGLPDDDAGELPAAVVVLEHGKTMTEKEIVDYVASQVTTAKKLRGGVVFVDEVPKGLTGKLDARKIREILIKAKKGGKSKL
# Test: qHTS profiling assay for firefly luciferase inhibitor/activator using purifed enzyme and Km concentrations of substrates (counterscreen for miR-21 project); further: nearly all actives have a fitted effect of over 55% in size;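 on activity change, negative = inhibition: plate controls were vehicle for no effect and reference inhibitor for full effect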
# Details: purified FLuc, luminescence inhibition; series mostly up to 57.5 µM; activity change, negative = inhibition: at the top concentration
# Outline: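 Biochemical qHTS of compounds, final roughly 60 µM downward over six points, against 10 nM purified firefly luciferase using Km concentrations of substrates (10 uM D-luciferin, 10 uM ATP) in Tris acetate pH 7.5 buffer; luminescence output.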
# Potency means the concentration at half of the fitted maximal effect.
Compound,"activity change, negative = inhibition",Potency
CN(C)S(=O)(=O)c1cccc(NC(=O)COc2ccc3ccccc3c2)c1,,6.01 µM (active)
Cc1ccc(S(=O)(=O)N(C)C)cc1NC(=O)c1ccccc1Br,-3.56% (inactive),
CCOc1ccc(CNC(=O)Cn2cc3c(n2)-c2c(oc(C(=O)N4CCCC4)c2C)CC3)cc1,-0.775% (inactive),
COc1ccccc1Oc1ccc(N/C=C2/CCCC2=O)cc1,-13.2% (inactive),
CCN(CC(=O)Nc1ccc(OC)cc1)C(=O)c1ccc(=O)n(Cc2ccccc2)n1,0.092% (inactive),
COc1ccc(/C=C/c2noc(-c3ccccc3OC(C)=O)n2)cc1,,15.1 µM (active)
COc1cccc(CNC(=O)c2n[nH]c3ccccc23)c1,,26.9 µM (active)
COc1cc(C(=O)Nc2ccc(OCc3cc(=O)n4ccc(C)cc4n3)cc2)cc(OC)c1OC,-2.02% (inactive),
Cc1ccc(NC(=O)NC2CCCCC2)cc1S(=O)(=O)N1CCOCC1,-17% (inactive),
COc1cccc(NC(=O)c2ccc(Cn3cc([N+](=O)[O-])cn3)o2)c1,-4.26% (inactive),
CCCN(CCC)C(=O)C1CCCN(c2ncnc3c2nc2n3CCCCC2)C1 (stereo unspecified),1.38% (inactive),
COc1ccc([C@H]2CC(=O)C=C(c3ccc(CO)cc3)C2)cc1,-1.03% (inactive),
CN(CC(=O)NCCN1CCOCC1)S(=O)(=O)c1ccc(F)cc1,2.29% (inactive),
O=C(/C=C/c1ccc(Cl)cc1Cl)c1cccnc1,,15.1 µM (active)
CC(=O)Nc1ccc(S(=O)(=O)Nc2cccc(NC(=O)C(C)(C)C)c2)cc1,0.526% (inactive),
C/C(=N\c1nc2ccccc2n1C)c1cc(Cl)ccc1O,1.93% (inactive),
O=C(Nc1nnc(CCN2CCCCC2)s1)c1cccc(Cl)c1,-2.89% (inactive),
Cc1cc(C)cc(NC(=O)Cn2nc(N3CCN(c4ccccc4)CC3)ccc2=O)c1,-14.4% (inactive),
CN(Cc1ccccc1)c1nc2c(c(=O)[nH]c(=O)n2C)n1CCSc1nc2ccccc2[nH]1,-0.398% (inactive),
CCCCN(CCCNC(=O)c1cc(Nc2ccccc2OC)nc2ccccc12)c1ccccc1,-5.87% (inactive),
Cc1ccc(-c2cn3c(n2)sc2cc(C(=O)NCc4cccs4)ccc23)c(C)c1,0.0935% (inactive),
O=C1C2C3C=CC(C3)C2C(=O)N1c1ccc(S(=O)(=O)Nc2nccs2)cc1 (stereo unspecified),0.747% (inactive),
CC(C(=O)NC1CCCCC1)N1C(=O)c2cccc3cccc1c23 (stereo unspecified),-0.249% (inactive),
CCC1=Nc2cc(C(=O)NCC(C)c3ccccc3)ccc2Sc2ccc(C)cc21 (stereo unspecified),-8.78% (inactive),

Compound,"activity change, negative = inhibition",Potency
CCOc1ccccc1CNC(=O)c1ccc(-n2c(C)cc3c2CCC(C)C3)cc1 (stereo unspecified),4.62% (inactive),
CC(=O)NC(c1cccs1)c1cc(Br)c2cccnc2c1O (stereo unspecified),-0.554% (inactive),
COc1ccc(C)cc1S(=O)(=O)Nc1cc2c3c(c1)CCC(=O)N3CCC2,0.954% (inactive),
O=C(Nc1ccccc1Cl)N1CCC(CN2CCCCC2)CC1,-3.25% (inactive),
CCCCN(Cc1ccccc1)C(=O)C1CCN(Cc2sccc2C)CC1,-2.08% (inactive),
COCCOC(=O)c1[nH]c2c(c1C)C(=O)CC(c1ccc(OC)cc1)C2 (stereo unspecified),2.45% (inactive),
Cc1cccc(N(C)C(=O)CS(=O)(=O)c2cccc3nsnc23)c1,-0.386% (inactive),
Cc1ccc(SCCC(=O)NC(C(C)C)C(C)C)cc1,0.134% (inactive),
CCS(=O)(=O)c1ccc(O)c(NC(=O)COc2ccc(Cl)cc2)c1,,16.9 µM (active)
O=C(Nc1ccc(CSc2ccccc2)cc1)c1ccc(CN2CCOCC2)cc1,-7.97% (inactive),
COc1ccc(CCN2C(=O)N(c3cccc(OC)c3)C(=O)C2CC(=O)Nc2ccccc2)cc1 (stereo unspecified),-3.46% (inactive),
CCN(C(=O)CSc1ncnc2sccc12)c1c(N)n(Cc2ccccc2)c(=O)[nH]c1=O,6.9% (inactive),
CN1CCc2c(sc3c2c(NCc2ccco2)nc2nnnn23)C1,7.24% (inactive),
CN(c1ccccc1)S(=O)(=O)c1cccc(NC(=O)Cc2ccc(Cl)cc2)c1,-14.1% (inactive),
O=C(Nc1nnc(Cc2ccccc2)s1)c1cnccn1,-20.1% (inactive),
COc1ccc(C(=O)NCc2nnc(SCCOc3ccccc3)n2C)cc1,0.822% (inactive),
CC(C)(C)c1ccc(OC2=CS(=O)(=O)c3ccccc32)cc1,,15.1 µM (active)
Cc1ccc(-c2nn(-c3ccccc3)cc2/C=N/NC(=O)c2ccc3c(c2)OCO3)cc1,,4.26 µM (active)
Cc1ccc(C)c(NC(=O)COC(=O)CSc2ccccc2)c1,6.9% (inactive),
COc1ccc(-c2nn(-c3ccccc3)cc2/C=C\C(=O)Nc2ccc(C(=O)O)cc2)cc1,,15.1 µM (active)
O=C(Cc1c[nH]c2ccccc12)N/N=C/c1cccc(F)c1,-15.3% (inactive),
CCN(CC)CCNC(=O)CN1N=C(c2ccc(OC)cc2)CCC1=O,3.09% (inactive),
Cc1ccc(NC(=O)c2cnc(SCC(=O)NCC3CCCO3)n(C)c2=O)cc1 (stereo unspecified),,9.53 µM (active)
Cc1ccccc1NC(=O)C1CCN(C(=O)NC2CCCCC2)CC1,1.56% (inactive),

Compound,"activity change, negative = inhibition",Potency
CCOC(=O)c1cn(Cc2cccc(C)c2)nn1,2.45% (inactive),
CCOC(=O)c1c(C)[nH]c(C)c1S(=O)(=O)N(C)CC(=O)N1CCN(c2ccccc2)CC1,-1.32% (inactive),
CC1(C)CC(=O)C=C(c2ccc3ncccc3c2)C1,-12.7% (inactive),
CC(=O)c1ccc(-c2nnc(CCC(=O)N(C)Cc3cnc4ccccn34)o2)s1,-0.52% (inactive),
COc1ccc(CNC(=O)C(=O)N2CCC3(CC2)OCCN3S(=O)(=O)c2ccc(C)cc2)cc1,-1.75% (inactive),
Cc1ccccc1C(=O)Nc1nnc(S(=O)(=O)N(C)c2ccc(Cl)cc2)s1,-8.25% (inactive),
O=C(Cc1ccsc1)N1CCN(S(=O)(=O)c2cc(C(F)(F)F)cc(C(F)(F)F)c2)CC1,0.221% (inactive),
Cc1ccc(Nc2ccc3cc(S(=O)(=O)N4CCCCC4)ccc3n2)cc1F,4.26% (inactive),
Cc1ccc(C)c(N2CCN(C(=O)CN3C(=O)COc4ccc(S(=O)(=O)N5CCCCCC5)cc43)CC2)c1,-11.7% (inactive),
CCOC(=O)c1cnc(Nc2nc3ccccc3o2)nc1CSC(=S)N1CCCCC1,,9.53 µM (active)
COc1cccc(-c2cc(C(=O)Nc3ccc(C)cc3)[nH]n2)c1,-11.6% (inactive),
O=C(c1cccs1)N1CCN(C(=O)N2CCOCC2)CC1,3.01% (inactive),
O=C(C(=O)N1CCc2ccccc2C1)N1CCc2ccccc2C1,0.647% (inactive),
COc1cccc(C(=O)Nc2cc3c(cc2Br)OCCCO3)c1,,4.78 µM (active)
CCOc1ccc(CNC(=O)c2cc(=O)[nH]c3ccc(S(=O)(=O)N4CCCCC4)cc23)cc1,1.65% (inactive),
CCC(C(=O)Nc1cc(OC)ccc1OC)n1c(=O)c(C(F)(F)F)nc2ccccc21 (stereo unspecified),-0.546% (inactive),
COc1ccccc1C(=O)NNC(=O)c1ccc(NC(=O)c2ccccc2)cc1,-14% (inactive),
O=C(N/N=C/c1cccc(OCc2ccccc2)c1)c1ccc(Br)o1,,21.3 µM (active)
CCOCCCNC(=O)c1cn(CC)c2ccc(S(=O)(=O)N3CCc4ccccc4C3)cc2c1=O,3.89% (inactive),
Cc1ccc(-c2cc(C(=O)NCc3cn(C)nc3C)c3cc(Br)ccc3n2)cc1,,1.9 µM (active)
Cc1nc(-c2ccc(Cl)cc2)sc1C1(C)CC(c2ccccc2F)=NO1 (stereo unspecified),,19 µM (active)
Cc1nn(-c2ccccc2)c(Cl)c1/C=C/C(=O)c1ccc(O)cc1,,12 µM (active)
COc1ccc(OC)c(/C=N/NC(=O)CSc2nnc(C)n2-c2ccccc2)c1,-6.59% (inactive),

# From PubChem BioAssay AID588342 (National Center for Advancing Translational Sciences (NCATS), 2011)
